From PubChem BioAssay (NCATS) come the findings set out here.

Results filed as inconclusive are left out. Entries that show only a call come without a potency. Active and inactive are the calls of the source. Calls come from the whole dose curve; as a rule, active = well fitted cell-killing curve with a large enough effect; inconclusive = small, poorly fitted or top-dose-only effect, or effect the other way; inactive = no such curve, though single readings can be large or run the other way.
Potency is the fitted concentration of half-maximal effect.

The nature of this test: Quantitative High-Throughput drug screen in 47 multiple myeloma cell lines against the NCATS MIPE library collection: PE2_PLB cell viability assay (AID 1919869). Note: nearly all actives have a fitted effect of over 35% in size. The settings on record: PE2_PLB myeloma cells viability, ATP luminescence, 48 h; series mostly up to 45.8 µM. From the text:
PI: Beverly A. Mock Ph.D.
Laboratory of Cancer Biology and Genetics,
Center for Cancer Research, National Cancer Institute,
National Institute of Health, Bethesda, Maryland
Drug resistance and disease progression are common in multiple myeloma (MM) patients, underscoring the need for new therapeutic combinations. […] We hypothesized that effective combinations would reduce MYC expression and enhance p16 activity. […] These preclinical data identify potentially useful drug combinations for evaluation in drug-resistant MM and reveal potential mechanisms of combined drug sensitivity.
Described herein is the primary MIPE qHTS used to cherrypick compounds. Validated compounds were then further tested for potential synergistic activiy.
[1] Peat TJ, Gaikwad SM, Dubois W, Gyabaah-Kessie N, Zhang S, Gorjifard S, Phyo Z, Andres M, Hughitt VK, Simpson RM, Miller MA, Girvin AT, Taylor A, Williams D, D'Antonio N, Zhang Y, Rajagopalan A, Flietner E, Wilson K, Zhang X, Shinn P, Klumpp-Thomas C, McKnight C, Itkin Z, Chen L, Kazandijian D, Zhang J, Michalowski AM, Simmons JK, Keats J, Thomas CJ, Mock BA. Drug combinations identified by high-throughput screening promote cell cycle transition and upregulate Smad pathways in myeloma. Cancer Lett. 2023 Aug 1;568:216284. doi: 10.1016/j.canlet.2023.216284. Epub 2023 Jun 24. PMID: 37356470; PMCID: PMC10408729.
SEQUENCE No. (e.g., 1, 2, 3, etc.); […] (e.g., Cells, Incubation, Reagent, etc.); VALUE and DESCRIPTION.
1; Cells; 5 uL; white, solid bottom 1536-well Greiner assay plate.
2; Compounds; 23 nL; Kalypsis pin tool (Wako USA) equipped with a 1536-well pin head to transfer to the assay plates.
3; Incubation; 48 hours; 37C incubation.
4; Reagent;5uL; CellTiter Glo (Promega).
5; Detector; 425V; Luminescence; Viewlux PerkinElmer.
NOTES (numbers refer to Sequence numbers above)
1. The cell-based screening methods employed in this study were like those previously published. Briefly, the corresponding myeloma cell lines were screened in 1,536-well plates with 500 cells, 5-uL per well for inhibition of cell viability (assessed by measuring ATP levels with CellTiterGlo).
2. NCATS MIPE 4.0 library of approved and investigational drugs were added using the Kalypsis pin tool. Wells treated with DMSO only for 100% viability and media only for 0% viability were used as controls.
3. The assay plates were covered and incubated for 48 hours in a 37C, 5% CO2 incubator with controlled humidity.
4. After 48 hours, CellTilter-GloTM luminescent substrate mix (Promega) reagent was added to the assay plate and plates we incubated for 5 min at room temperature.
5. Signal was measured as median relative luminescence units on a ViewLux (PerkinElmer) multiplate reader.
[1] Heske CM, Davis MI, Baumgart JT, Wilson K, Gormally MV, Chen L, Zhang X, Ceribelli M, Duveau DY, Guha R, Ferrer M, Arnaldez FI, Ji J, Tran HL, Zhang Y, Mendoza A, Helman LJ, Thomas CJ. Matrix Screen Identifies Synergistic Combination of PARP Inhibitors and Nicotinamide Phosphoribosyltransferase (NAMPT) Inhibitors in Ewing Sarcoma. Clin Cancer Res. 2017 Dec 1;23(23):7301-7311. doi: 10.1158/1078-0432.CCR-17-1121. Epub 2017 Sep 12. PMID: 28899971; PMCID: PMC6636827.
For `C[C@](O)(CS(=O)(=O)c1ccc(F)cc1)C(=O)Nc1ccc(C#N)c(C(F)(F)F)c1`, the Potency was 662 nM (active).
With `C[C@]12CC[C@H]3[C@@H](CC[C@@]45O[C@H]4C(O)=C(C#N)C[C@]35C)[C@H]1CC[C@H]2O`, the Potency result was “inactive”.
The result for `COc1cc(OC)c(OC)cc1C=O` reads “inactive”.
As for `CC(C)C[C@H](CN)CC(=O)O`, the Potency entry is “inactive”.
As for `CC(NC(C)(C)C)C(=O)c1cccc(Cl)c1` (stereo not given), the entry is “inactive”; as for `CCC1(c2ccc(N)cc2)CCC(=O)NC1=O` (stereo not given), “inactive”; as for `O=C(O)CCCc1ccc(N(CCCl)CCCl)cc1`, “inactive”.
For the compound `C[C@]12CC[C@@H]3c4ccc(OC(=O)N(CCCl)CCCl)cc4CC[C@H]3[C@@H]1CC[C@@H]2OP(=O)(O)O`, the Potency result is “inactive”.
The result for `CN1C(=O)CCS(=O)(=O)C1c1ccc(Cl)cc1` (stereo not given) reads “inactive”; that for `CC(C)c1cccc(C(C)C)c1O`, “inactive”.
